USP7 inh: inhibitors of human USP7 deubiquitinase; purified USP7, Ub-rhodamine cleavage fluorescence; inhibition, % at 20 µM; 47,000 compounds, 0.3% hits; Q93009
USP8 block: human USP8 deubiquitinase inhibition. P40818. purified USP8, Ub-rhodamine cleavage fluorescence, 30 min. inhibition, % at 20 µM. 47,000 compounds, 4.2% hits. AID 1645853
UCHL1 block: human UCHL1 deubiquitinase inhibition; AID 1645859; 47,000 compounds, 0.2% hits; inhibition, % at 20 µM; purified UCHL1, Ub-rhodamine cleavage fluorescence
Target sequence (P09936 whole entry, looked up): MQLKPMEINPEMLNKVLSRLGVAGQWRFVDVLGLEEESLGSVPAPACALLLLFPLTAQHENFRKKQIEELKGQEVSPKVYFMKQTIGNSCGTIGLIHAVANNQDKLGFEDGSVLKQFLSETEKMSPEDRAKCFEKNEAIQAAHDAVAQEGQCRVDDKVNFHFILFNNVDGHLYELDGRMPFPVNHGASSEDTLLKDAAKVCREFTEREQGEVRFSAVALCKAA
OTUD3 inh: inhibitors of human OTUD3 deubiquitinase | Q5T2D3 | purified OTUD3, Ub-rhodamine fluorescence, 2 h | inhibition, % at 25 µM | 47,000 compounds, 0.7% hits | AID 1645858
USP10 block: human USP10 deubiquitinase inhibition; inhibition, % at 20 µM; Q14694; AID 1645856; 47,000 compounds, 1.1% hits; purified USP10, Ub-rhodamine fluorescence, 60 min
USP17 inh: blocks human USP17 ubiquitin-rhodamine cleavage. purified USP17, Ub-rhodamine cleavage fluorescence, 3 h. inhibition, % at 50 µM. 47,000 compounds, 6.5% hits. AID 1645855
Large screens that a line does not name were inactive. The list is not random: actives were taken first. Their share in the collection is about 9.2%. No stated cut-off is given here; in the data, active means inhibition above about 30%; inactive means the rest.

CNC(=O)c1c(Br)cnn1-c1ccc(C)cc1	USP17 inh 38.7
Cc1cc2c(cc1C)NC(CC(=O)Nc1ccc(O)cc1)C(=O)N2 (configuration not stated)	USP8 block 81.3, USP17 inh 63.7
CC(=O)Nc1ccc(NC(=O)CCc2c(C)c3c(C)nn(-c4ccccc4)c3n(C)c2=O)cc1	none
O=C(NCc1ccc(-c2nc(C3CC3)ncc2-c2ccccn2)cc1)C1CCCO1 (configuration not stated)	none
Cc1nn(C2CCS(=O)(=O)C2)c(Cl)c1C1Nc2ccccc2C(=O)N1c1ccc(F)cc1 (configuration not stated)	none
CSc1nc2ccc3nc(NC(=O)c4ccccc4Oc4ccccc4)sc3c2s1	none
CCc1ccccc1N1CC(c2nnc(NC(=O)Cc3ccc(C)cc3)s2)CC1=O (configuration not stated)	USP17 inh 37
Cc1ccccc1-c1nc(-c2ccc3c(c2)ncn3CCC(=O)N2CCOCC2)no1	none
O=C(CSc1nnc2sc3ccccc3n12)NCc1ccc2c(c1)OCO2	USP17 inh 32
Cc1nn(-c2ccccc2)c2[nH]c(=O)c(CNc3ccccc3)cc12	none
CCOc1ccccc1C(=O)Nc1ccc2c(c1)Sc1ncccc1C(=O)N2C	USP17 inh 53
Cc1ccc(NC(=O)C2C3C=CC4(O3)C2C(=O)N(CCc2ccccc2)C4C(=O)NC2CCCCC2)cc1C (configuration not stated)	USP17 inh 30.4
Cc1ccc2c(c1)c(=O)c(C(=O)c1ccccc1)cn2CC(=O)Nc1ccc2c(c1)OCO2	USP8 block 71, USP10 block 31
Cc1ccc(S(=O)(=O)c2cnc3ccc(F)cc3c2N2CCCC2)cc1	none
CC(C)C[C@H](NC(=O)[C@@H](Cc1ccccc1)n1c(=O)[nH]c2ccccc2c1=O)C(=O)N[C@H](Cc1ccccc1)C(=O)O	none
COc1ccccc1NC(=O)C(C)OC(=O)c1ccc(C)c(S(=O)(=O)Nc2ccc(C)cc2)c1 (configuration not stated)	none
CCc1ccccc1NC(=O)CN1C(=O)C2CCCC2=Nc2ccccc21 (configuration not stated)	USP8 block 34, USP10 block 34
CCOc1ccccc1-c1nc(-c2cn(Cc3cccc(F)c3)nn2)no1	none
CCn1cc(CN2CCCC(n3c(=O)n(C)c4cncnc43)C2)cn1 (configuration not stated)	none
CC(=O)c1cccc(NC(=O)CSc2nnc3c4cc(-c5ccccc5)nn4ccn23)c1	none
O=C(Nc1nccn(-c2cccc(F)c2)c1=O)c1ccccn1	USP17 inh 49
Cn1nc(-c2ccccc2)c2c1C[C@@H]1CN(C(=O)C3(C)CC3)C[C@H]21	none
CCc1ccc(NC(=O)C2Nc3ccccc3S(=O)(=O)N2)cc1 (configuration not stated)	USP17 inh 41.1
COc1ccc(OC)c(C(C(=O)NC2CCCCC2)N(C(=O)c2ccc3c(c2)OCCO3)c2ccc(C)cc2)c1 (configuration not stated)	USP8 block 32.6
O=C(CCn1c(=O)c2sccc2n(CC(=O)OCc2ccccc2)c1=O)NCc1ccc2c(c1)OCO2	USP8 block 61, OTUD3 inh 35, USP10 block 36
COc1ccc(CNc2ncc(C(=O)N3CCN(c4ccc(F)cc4)CC3)c(C)n2)cc1	none
COc1ccc(NC(=O)NCc2ccc(C)nc2)cn1	none
COc1ccc(CNC(=O)CCc2c(C)c3c(C)nn(-c4ccccc4)c3n(C)c2=O)cc1	none
CC1CCc2sc(NC(=O)c3ccccc3Oc3ccccc3)c(C(N)=O)c2C1 (configuration not stated)	USP17 inh 82.8 (no result: USP7 inh)
Cc1nn(-c2ccc(Cl)cc2)c2[nH]c(=O)c(CNc3ccccc3)cc12	USP8 block 80.1, USP17 inh 39.6
COc1ccc2c(c1)c(CC(=O)Nc1ccc3c(c1)OCCO3)c(C)n2C(=O)c1ccc(Cl)cc1	none
CCc1cccc(-n2nnnc2N2CCN(C(=O)Nc3cccc(OC)c3)CC2)c1	none
COc1ccc2c(c1)CC(C(=O)Nc1cccc(C(C)=O)c1)CO2 (configuration not stated)	none
CCOc1cccc2cc(-c3cc(=O)oc4cc(OC)ccc34)oc12	USP8 block 51
Cc1nc(N2CCN(C(=O)c3ccco3)CC2)nc2c1C(=O)CC(/C=C/c1ccccc1)C2 (configuration not stated)	none
O=C(CCCn1c(=O)c2ccccc2n(CC(=O)N2CCN(c3ccccc3)CC2)c1=O)NCc1ccco1	USP8 block 35.8 (no result: USP17 inh)
O=C1CC(c2ccco2)Cc2[nH]c(=O)c(C(=O)Nc3ccc(Cl)cc3)cc21 (configuration not stated)	USP17 inh 59.5
Cc1cc(C(=O)N2CC[C@@H]3Oc4ccccc4S(=O)(=O)N(CCN(C)C)[C@H]3CC2)no1	none
COc1ccc(CCNC(=O)c2c(N)n(-c3cccc(Cl)c3)c3nc4ccccc4nc23)cc1	USP8 block 61.5, USP17 inh 64.7
Cc1nc2scc(C)n2c(=O)c1NC(=O)Cc1ccc(F)cc1	none
COc1ccc2[nH]cc(S(=O)(=O)c3ccc(C)c(F)c3)c(=O)c2c1	USP17 inh 59.1
O=C(Cn1c(=O)c2sccc2n(CC(=O)NCCC2=CCCCC2)c1=O)NCc1ccccc1Cl	USP10 block 37.4, USP17 inh 47.6
CC(=O)c1ccccc1NC(=O)Cc1ccc(-c2ccccc2)cc1	none
COc1ccccc1-n1c(SCC(=O)Nc2ccc(C)cc2Br)nc2cc([N+](=O)[O-])ccc21	none
O=C(COc1ccccc1)NCc1csc(-c2ccccc2)n1	USP17 inh 44.2
CC(OC(=O)c1ccc(N2CCCC2=O)cc1)C(=O)Nc1ccc2c(c1)OCO2 (configuration not stated)	USP8 block 56
O=C(NCCc1ccc(Cl)cc1)c1cccc(-n2cnc3cccnc32)c1	none
COc1ccc(C2CCCCCN2C(=O)c2ccnc(C)n2)cc1 (configuration not stated)	none
CCN(CC)C(=O)c1sc(NC(=O)/C=C/c2c(F)cccc2Cl)c(C#N)c1C	USP17 inh 62.1
CCCc1nc2c(sc3nc4c(cc32)COC(C)(C)C4)c(=O)n1CC(=O)Nc1ccccc1C	USP17 inh 62
CCc1nc2c(-c3ccncc3)nsc2c(=O)n1CC(=O)Nc1ccccc1	none
O=c1ccc(-c2noc(-c3ccc4cc[nH]c4c3)n2)c[nH]1	USP8 block 51.0, USP17 inh 58.8
CCOc1ccc(NC(=O)c2cc(-c3ccccc3)c(N3CCOCC3)s2)cc1	USP17 inh 53
CC1=CC(=O)C(C2=C(O)C(=O)C(C)=CC2=O)=C(O)C1=O	USP8 block 32.0, OTUD3 inh 35.7, USP17 inh 93.5
CC(C)(C)c1nn(-c2ccc(Cl)cc2)c2[nH]c(=O)c(CNCc3ccco3)cc12	USP8 block 65.6
NS(=O)(=O)c1ccc(NC(=O)Cn2cnc3cc([N+](=O)[O-])ccc3c2=O)cc1	USP8 block 55.2, USP17 inh 59.0
Cc1ccnc(-n2c(C)c(C)c3c(NCCO)ncnc32)c1	none (no result: USP7 inh)
CCc1ccc(-n2c(=O)c3cccnc3n2CC(=O)Nc2cccc(F)c2)cc1	none

Screening data as filed in PubChem.
